The supplement of paper PMC10849652
The full data set covers some 7,900 targets. This sample favours those with a hit. About 0.6% of all pairs of compound and target were hits. Values without a mark were called inactive.

How the values were obtained:
Assay in all cases: log2 fold change, soluble protein after heating vs DMSO (PISA); higher = thermal stabilisation; K562 cells, 10 uM, 30 min; active = over 0.2 and 3.5 SD of the protein, either way, in both replicates (recomputed)
[1] = compound: C1COCCN1CCN2C3=CC=CC=C3N=C2NC(=O)C4=CC(=CC=C4)[N+](=O)[O-] [IRAK-1-4 Inhibitor I]
In short: (§1)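 K562 cells (2×10^6 cells/mL) were treated with 10 μM compound for 30 min, and aliquots were heated for 3 min over 48°C-58°C. Pooled aliquots were extracted in PBS with 0.5% NP-40 at 4°C, and the supernatant after 21,000xg for 90 min was measured by TMTpro 16plex LC-MS/MS with channel sums equalised. Reported thermal stability, relative to control samples and from duplicates, is a log2 fold change.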

[2] = compound: C=CC(=O)N1CCC[C@@H](n2nc(-c3ccc(Oc4ccccc4)cc3)c3c(N)ncnc32)C1 [ibrutinib]
In short: as §1

[3] = compound: CC(=O)c1cnc2ccc(-c3cc(Cl)c(O)c(Cl)c3)nc2c1N[C@H]1CC[C@H](CN(C)C)CC1
In short: as §1

[4] = compound: CC(C)(C)Cn1c(N)nc2ccc(-c3[nH]c(C(C)(C)C)nc3-c3ccc(F)cc3)nc21 [ralimetinib]
In short: as §1

[5] = compound: CC(C)(O)CC(=O)NCCn1ccc2ncnc(Nc3ccc(Oc4cccc(C(F)(F)F)c4)c(Cl)c3)c21
In short: as §1

[6] = compound: CC(C)C1=C2N=C(C=C(N2N=C1)NCC3=CC=CC=C3)NCCCCCCN
In short: as §1

[7] = compound: CC(C)C[C@@H](C=O)NC(=O)[C@H](CC(C)C)NC(=O)[C@H](CC(C)C)NC(=O)OCc1ccccc1
In short: as §1

[8] = compound: CC(C)N(C[C@H]1O[C@@H](n2cnc3c(N)ncnc32)[C@H](O)[C@@H]1O)[C@H]1C[C@@H](CCc2nc3cc(C(C)(C)C)ccc3[nH]2)C1 [pinometostat]
In short: as §1

[9] = compound: CC1=C(C(CC(=O)N1)C2=CC=C(C=C2)C(F)(F)F)C(=O)NC3=C(C=C4C(=C3)C=NN4)F
In short: as §1

[10] = compound: CC1=C(C2=C(C=C1)C(=O)C3=CC=CC=C3N2CCCN)C
In short: as §1

[11] = compound: CC1=C(C=C(C=C1)NC(=O)C2=CC(=CC=C2)C(C)(C)C#N)NC3=CC4=C(C=C3)N=CN(C4=O)C
In short: as §1

[12] = compound: CC1=C(C=C(C=C1)NC(=O)C2=CC(=CC=C2)N(C)C)NC(=O)C3=CC=C(C=C3)O
In short: as §1

[13] = compound: CC1=CC=C(C=C1)SC2=C3C=C(SC3=CN=C2)C(=O)N
In short: as §1

[14] = compound: CC1=NC(=CC=C1)C2=C(N=C(N2)C(C)(C)C)C3=CC4=NC=CN=C4C=C3
In short: as §1

[15] = compound: CCCCN(Cc1ccc(C(=O)NO)cc1)C(=O)Nc1ccccc1 [Nexturastat A]
In short: as §1

[16] = compound: CCCS(=O)(=O)Nc1ccc(F)c(C(=O)c2c[nH]c3ncc(-c4ccc(Cl)cc4)cc23)c1F [vemurafenib]
In short: as §1

[17] = compound: CCCS(=O)(=O)Nc1ccc(F)c(C(=O)c2c[nH]c3ncc(Cl)cc23)c1F
In short: as §1

[18] = compound: CCCc1cc(C)[nH]c(=O)c1CNC(=O)c1cc(-c2ccnc(N3CCN(C)CC3)c2)cc2c1cnn2C(C)C
In short: as §1

[19] = compound: CCN(CC)Cc1ccc2cc(COC(=O)Nc3ccc(C(=O)NO)cc3)ccc2c1 [givinostat]
In short: as §1

[20] = compound: CCN(CCCOc1ccc2c(Nc3cc(CC(=O)Nc4cccc(F)c4)[nH]n3)ncnc2c1)CCOP(=O)(O)O [barasertib]
In short: as §1

Chain of UniProt Q9NXX6 (Q9NXX6 whole entry, looked up): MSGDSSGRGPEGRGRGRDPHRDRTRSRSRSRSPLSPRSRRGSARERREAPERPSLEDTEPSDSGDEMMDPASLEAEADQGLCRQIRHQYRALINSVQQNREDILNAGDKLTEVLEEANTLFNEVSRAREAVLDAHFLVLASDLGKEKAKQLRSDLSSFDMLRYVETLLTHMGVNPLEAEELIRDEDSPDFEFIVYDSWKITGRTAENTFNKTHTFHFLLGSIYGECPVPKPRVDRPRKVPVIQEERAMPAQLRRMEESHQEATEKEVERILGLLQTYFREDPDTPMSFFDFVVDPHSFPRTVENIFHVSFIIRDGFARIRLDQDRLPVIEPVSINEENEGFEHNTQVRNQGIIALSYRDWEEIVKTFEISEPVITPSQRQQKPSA
Chain of UniProt Q16656 (Q16656 whole entry, looked up): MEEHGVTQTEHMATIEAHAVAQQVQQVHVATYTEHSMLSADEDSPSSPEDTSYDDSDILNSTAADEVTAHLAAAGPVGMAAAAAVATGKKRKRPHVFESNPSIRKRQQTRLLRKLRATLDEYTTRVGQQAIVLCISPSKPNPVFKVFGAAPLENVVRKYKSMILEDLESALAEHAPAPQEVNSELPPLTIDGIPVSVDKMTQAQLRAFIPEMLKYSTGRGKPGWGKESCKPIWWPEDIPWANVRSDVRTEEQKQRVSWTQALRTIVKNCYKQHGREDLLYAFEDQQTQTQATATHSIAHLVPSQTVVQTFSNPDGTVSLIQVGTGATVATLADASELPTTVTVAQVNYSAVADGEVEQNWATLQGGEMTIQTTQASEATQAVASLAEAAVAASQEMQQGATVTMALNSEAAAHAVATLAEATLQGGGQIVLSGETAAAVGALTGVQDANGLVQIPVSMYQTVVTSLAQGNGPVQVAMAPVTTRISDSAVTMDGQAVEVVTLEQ
Chain of UniProt Q8WVJ2 (Q8WVJ2 whole entry, looked up): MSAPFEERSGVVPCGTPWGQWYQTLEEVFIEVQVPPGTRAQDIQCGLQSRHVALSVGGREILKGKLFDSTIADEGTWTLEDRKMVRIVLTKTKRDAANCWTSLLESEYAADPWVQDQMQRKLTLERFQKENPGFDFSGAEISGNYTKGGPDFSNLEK
Chain of UniProt Q8WUY8 (Q8WUY8 whole entry, looked up): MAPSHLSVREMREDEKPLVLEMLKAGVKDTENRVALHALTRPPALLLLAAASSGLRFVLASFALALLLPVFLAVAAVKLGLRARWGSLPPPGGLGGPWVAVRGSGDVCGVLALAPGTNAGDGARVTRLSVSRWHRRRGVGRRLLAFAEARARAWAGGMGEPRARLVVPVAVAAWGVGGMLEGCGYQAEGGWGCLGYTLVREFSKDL
Chain of UniProt O00483 (O00483 whole entry, looked up): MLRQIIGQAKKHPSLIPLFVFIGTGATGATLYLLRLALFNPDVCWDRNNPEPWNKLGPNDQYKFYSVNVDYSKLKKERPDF
Chain of UniProt O14524 (O14524 whole entry, looked up): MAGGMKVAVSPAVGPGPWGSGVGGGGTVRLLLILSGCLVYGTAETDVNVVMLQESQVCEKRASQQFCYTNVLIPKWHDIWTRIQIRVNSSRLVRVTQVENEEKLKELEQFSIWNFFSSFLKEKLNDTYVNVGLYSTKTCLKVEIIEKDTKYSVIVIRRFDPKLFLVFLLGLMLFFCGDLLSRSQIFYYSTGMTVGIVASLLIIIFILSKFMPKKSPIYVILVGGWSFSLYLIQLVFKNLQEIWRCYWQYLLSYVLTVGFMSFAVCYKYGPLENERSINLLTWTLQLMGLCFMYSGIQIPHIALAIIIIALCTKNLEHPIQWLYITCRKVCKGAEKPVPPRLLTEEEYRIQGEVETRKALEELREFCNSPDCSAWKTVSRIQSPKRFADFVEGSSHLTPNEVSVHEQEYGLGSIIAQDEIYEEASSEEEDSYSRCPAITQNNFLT
Chain of UniProt P55786 (P55786 whole entry, looked up): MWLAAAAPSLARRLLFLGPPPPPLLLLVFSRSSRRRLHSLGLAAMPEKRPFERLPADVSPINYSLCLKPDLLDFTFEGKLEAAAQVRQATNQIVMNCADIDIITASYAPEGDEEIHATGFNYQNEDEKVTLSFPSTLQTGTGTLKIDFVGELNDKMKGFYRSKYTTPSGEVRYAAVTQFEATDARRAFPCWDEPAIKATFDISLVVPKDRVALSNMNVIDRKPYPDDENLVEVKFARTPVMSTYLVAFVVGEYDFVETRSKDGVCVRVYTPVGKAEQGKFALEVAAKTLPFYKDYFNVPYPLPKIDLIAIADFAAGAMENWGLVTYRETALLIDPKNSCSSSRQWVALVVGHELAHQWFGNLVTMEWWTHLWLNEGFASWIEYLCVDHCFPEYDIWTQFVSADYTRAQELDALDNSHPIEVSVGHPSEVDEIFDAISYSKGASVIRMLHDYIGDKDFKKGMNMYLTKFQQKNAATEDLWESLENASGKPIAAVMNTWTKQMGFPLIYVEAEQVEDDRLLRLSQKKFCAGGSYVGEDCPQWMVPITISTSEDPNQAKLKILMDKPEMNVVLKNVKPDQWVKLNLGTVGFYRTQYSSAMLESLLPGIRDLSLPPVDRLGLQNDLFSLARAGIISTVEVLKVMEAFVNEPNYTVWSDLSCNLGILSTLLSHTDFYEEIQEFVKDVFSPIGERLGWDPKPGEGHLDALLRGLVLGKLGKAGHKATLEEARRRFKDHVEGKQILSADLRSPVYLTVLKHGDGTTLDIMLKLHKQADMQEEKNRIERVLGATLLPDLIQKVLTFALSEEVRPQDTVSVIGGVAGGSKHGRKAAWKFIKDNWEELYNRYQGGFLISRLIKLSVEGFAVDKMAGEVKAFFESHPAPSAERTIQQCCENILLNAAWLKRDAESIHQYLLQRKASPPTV
Chain of UniProt Q86WC4 (Q86WC4 whole entry, looked up): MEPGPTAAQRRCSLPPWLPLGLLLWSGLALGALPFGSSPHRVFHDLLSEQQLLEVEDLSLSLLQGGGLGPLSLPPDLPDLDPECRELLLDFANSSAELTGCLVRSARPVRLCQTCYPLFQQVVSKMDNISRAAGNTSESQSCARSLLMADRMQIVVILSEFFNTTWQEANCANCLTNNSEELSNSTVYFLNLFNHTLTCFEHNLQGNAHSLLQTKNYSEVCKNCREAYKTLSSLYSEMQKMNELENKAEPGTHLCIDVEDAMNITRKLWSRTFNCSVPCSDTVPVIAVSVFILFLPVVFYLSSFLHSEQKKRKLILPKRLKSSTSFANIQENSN
Chain of UniProt Q969V5 (Q969V5 whole entry, looked up): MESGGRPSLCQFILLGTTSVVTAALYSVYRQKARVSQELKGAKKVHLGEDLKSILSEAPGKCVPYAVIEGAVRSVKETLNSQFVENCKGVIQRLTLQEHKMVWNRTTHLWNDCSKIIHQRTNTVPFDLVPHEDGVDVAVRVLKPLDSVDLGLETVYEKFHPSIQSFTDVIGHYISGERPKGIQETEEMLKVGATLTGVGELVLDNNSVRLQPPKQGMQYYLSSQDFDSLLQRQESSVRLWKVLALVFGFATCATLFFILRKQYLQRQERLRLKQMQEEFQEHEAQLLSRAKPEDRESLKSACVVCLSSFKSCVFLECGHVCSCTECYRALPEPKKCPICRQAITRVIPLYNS
Chain of UniProt P15559 (P15559 whole entry, looked up): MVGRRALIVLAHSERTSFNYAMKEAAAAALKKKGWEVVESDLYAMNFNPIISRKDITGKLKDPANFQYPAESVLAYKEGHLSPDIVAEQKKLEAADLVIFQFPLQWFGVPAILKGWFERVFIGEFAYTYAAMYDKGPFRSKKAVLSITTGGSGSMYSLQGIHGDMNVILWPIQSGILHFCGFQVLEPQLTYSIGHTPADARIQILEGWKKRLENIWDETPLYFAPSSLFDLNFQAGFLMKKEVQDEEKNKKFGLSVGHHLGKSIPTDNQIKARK
Chain of UniProt Q8NCE2 (Q8NCE2 whole entry, looked up): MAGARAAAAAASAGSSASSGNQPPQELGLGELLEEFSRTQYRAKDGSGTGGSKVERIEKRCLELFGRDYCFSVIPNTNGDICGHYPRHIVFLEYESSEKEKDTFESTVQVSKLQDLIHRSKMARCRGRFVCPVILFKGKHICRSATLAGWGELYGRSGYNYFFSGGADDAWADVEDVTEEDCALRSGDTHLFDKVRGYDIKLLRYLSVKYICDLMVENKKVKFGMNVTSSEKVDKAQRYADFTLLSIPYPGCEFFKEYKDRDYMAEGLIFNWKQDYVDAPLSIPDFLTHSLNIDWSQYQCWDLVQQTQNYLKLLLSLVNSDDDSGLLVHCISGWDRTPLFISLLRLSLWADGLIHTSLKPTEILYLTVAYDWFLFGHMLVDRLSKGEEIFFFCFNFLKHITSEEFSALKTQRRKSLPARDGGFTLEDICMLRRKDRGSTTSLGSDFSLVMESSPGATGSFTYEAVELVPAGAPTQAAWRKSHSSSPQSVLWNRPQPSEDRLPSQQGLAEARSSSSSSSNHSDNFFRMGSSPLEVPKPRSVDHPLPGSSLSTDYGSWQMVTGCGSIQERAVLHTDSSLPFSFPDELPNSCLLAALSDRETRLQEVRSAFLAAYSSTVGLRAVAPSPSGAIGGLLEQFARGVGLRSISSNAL
Chain of UniProt Q9NR45 (Q9NR45 whole entry, looked up): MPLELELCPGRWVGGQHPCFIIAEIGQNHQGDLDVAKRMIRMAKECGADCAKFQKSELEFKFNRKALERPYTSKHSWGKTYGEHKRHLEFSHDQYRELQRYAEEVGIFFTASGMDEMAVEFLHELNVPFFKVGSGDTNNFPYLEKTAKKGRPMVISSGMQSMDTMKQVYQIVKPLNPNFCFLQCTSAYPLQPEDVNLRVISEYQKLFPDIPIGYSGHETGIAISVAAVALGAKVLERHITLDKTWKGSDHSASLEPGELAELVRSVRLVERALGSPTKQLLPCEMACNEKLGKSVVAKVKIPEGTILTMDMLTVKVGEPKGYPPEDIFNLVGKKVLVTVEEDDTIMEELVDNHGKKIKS

Target | log2 fold change [1] | log2 fold change [2] | log2 fold change [3] | log2 fold change [4] | log2 fold change [5] | log2 fold change [6] | log2 fold change [7] | log2 fold change [8] | log2 fold change [9] | log2 fold change [10] | log2 fold change [11] | log2 fold change [12] | log2 fold change [13] | log2 fold change [14] | log2 fold change [15] | log2 fold change [16] | log2 fold change [17] | log2 fold change [18] | log2 fold change [19] | log2 fold change [20]
MRPS22 (UniProt P82650) | -0.027 | 0.051 | -0.02 | 0.017 | -0.102 | -0.11 | 0.04 | 0.007 | -0.013 | -0.175 | 0.041 | -0.029 | 0.022 | -0.018 | 0.092 | -0.024 | 0.037 | 0.049 | 0.032 | -0.055
NEMP1 (UniProt O14524) | 0.003 | -0.01 | -0.081 | -0.03 | -0.023 | -0.508 (active) | 0.08 | 0.009 | 0.099 | -0.119 | -0.051 | 0.037 | 0.031 | -0.022 | -0.057 | -0.084 | -0.041 | -0.001 | -0.061 | -0.034
NPEPPS (UniProt P55786) | 0.039 | 0 | -0.013 | 0.021 | -0.117 | 0.254 (active) | -0.035 | -0.026 | -0.01 | 0.045 | 0.079 | -0.012 | -0.004 | 0.018 | -0.017 | -0.022 | 0.003 | 0.009 | -0.02 | 0.008
NANS (UniProt Q9NR45) | 0.091 | -0.034 | -0.01 | 0.015 | -0.043 | -0.006 | -0.036 | 0 | 0.033 | 0.065 | 0.063 | -0.02 | 0.035 | 0.007 | -0.196 | -0.001 | 0.026 | 0.007 | -0.025 | 0.01
NSMCE4A (UniProt Q9NXX6) | 0.077 | -0.116 | -0.059 | 0.051 | 0.003 | 0.252 | 0.008 | 0 | -0.052 | -0.124 | 0 | 0.022 | -0.035 | -0.053 | 0.037 | 0.088 | -0.041 | -0.016 | -0.072 | 0.196
NDUFA4 (UniProt O00483) | 0 | -0.019 | -0.024 | -0.098 | -0.029 | -0.018 | -0.009 | -0.013 | 0.032 | 0.126 | 0.046 | -0.069 | -0.003 | 0.049 | -0.033 | 0.002 | 0.018 | -0.023 | -0.099 | 0.044
MUL1 (UniProt Q969V5) | 0.009 | 0.009 | -0.113 | -0.008 | -0.068 | -0.004 | 0.027 | 0.021 | -0.016 | -0.01 | -0.061 | -0.015 | 0.01 | -0.004 | -0.022 | -0.039 | 0.024 | 0.11 | 0.005 | 0.005
NUP107 (UniProt P57740) | -0.054 | -0.152 | -0.035 | 0.035 | 0.023 | -0.005 | 0.089 | 0.165 | 0.062 | -0.052 | -0.035 | 0.085 | 0.117 | 0.012 | 0.17 | 0.1 | 0.219 | -0.031 | 0.011 | 0.017
NAT14 (UniProt Q8WUY8) | -0.061 | 0.019 | -0.033 | -0.028 | -0.257 | -0.185 | 0.027 | -0.074 | 0.022 | -0.187 | 0.012 | -0.054 | 0.011 | 0.031 | 0.227 | 0.054 | -0.051 | -0.103 | -0.043 | 0.027
MTMR14 (UniProt Q8NCE2) | 0.027 | -0.069 | -0.015 | 0.004 | 0.028 | -0.04 | -0.004 | -0.041 | 0.06 | -0.029 | -0.009 | -0.048 | -0.004 | 0.02 | 0.028 | -0.02 | 0.071 | -0.016 | 0.061 | 0.019
NCOR1 (UniProt O75376) | 0.052 | 0.078 | -0.46 (active) | 0.01 | 0.011 | 0.055 | 0.022 | 0.05 | -0.084 | 0.093 | -0.035 | -0.075 | -0.195 | 0.101 | -0.079 | 0.01 | -0.149 | -0.079 | 0.014 | -0.094
NQO1 (UniProt P15559) | 0.001 | -0.053 | 0.044 | 0.001 | -0.029 | -0.035 | -0.045 | -0.02 | -0.038 | -0.01 | 0.075 | -0.023 | 0.032 | 0.025 | -0.049 | 0.027 | -0.007 | 0.039 | -0.01 | 0.036
NUDCD2 (UniProt Q8WVJ2) | -0.032 | -0.035 | -0.027 | 0.033 | -0.045 | -0.248 | -0.012 | 0.066 | -0.023 | -0.064 | -0.018 | -0.109 | 0.117 | 0.019 | 0.082 | -0.014 | 0.008 | -0.039 | 0.047 | 0.104
OSTM1 (UniProt Q86WC4) | 0.05 | -0.006 | 0.013 | 0.042 | -0.081 | -0.041 | 0.079 | -0.056 | 0.015 | -0.024 | -0.051 | -0.047 | 0 | 0.056 | -0.033 | 0.017 | 0.093 | -0.03 | 0.146 | -0.023
NRF1 isoform 4 (UniProt Q16656) | -0.014 | -0.007 | -0.059 | 0.024 | 0.082 | -0.125 | -0.025 | -0.004 | -0.037 | -0.419 (active) | 0.002 | 0.03 | -0.015 | 0.051 | -0.316 | 0.004 | 0.081 | -0.007 | 0.042 | 0.034
MRPS27 isoform 2 (UniProt Q92552) | -0.116 | 0.019 | -0.002 | 0.069 | -0.104 | -0.161 | -0.011 | -0.022 | -0.021 | -0.06 | 0.037 | -0.022 | 0.006 | 0.039 | 0.151 | 0.064 | 0.035 | 0.051 | 0.055 | -0.016
